Screening results (PubChem BioAssay)
Pf growth 48h – P. falciparum growth inhibition at 48 hours (one generation); 310,000 compounds, 5.9% hits; P. falciparum luciferase growth in erythrocytes, 48 h; Potency, µM (highest dose often 28.7 µM), without a hit: top-dose activity change, negative = inhibition, most hits filed as inhibitors; also: potency is read from the fitted curve at half-maximal effect; % is scaled to controls: 0 for no effect and ±100 for the full control effect
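Firefly luciferase activity from engineered P. falciparum reports growth; inhibitors lower the luminescent signal. Cultures contained 2% hematocrit erythrocytes at 0.1% final parasitemia.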
HCMV inh – human cytomegalovirus inhibition; HFF cells, HCMV-luciferase reporter, 72 h; hits give low values; activity change, negative = inhibition, % at 57.5 µM; 410,000 compounds, 4.5% hits; AID 1259415; in the data active = activity change below about -60%; inconclusive = no clear call, values can overlap the other calls; inactive = above about -39%; also: % is scaled to controls: 0 for no effect and ±100 for the full control effect
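Luciferase read-out from HCMV-luciferase-infected HFFs (MOI 1 PFU/cell) 72 h post infection at 37C; compounds added after 16 h cell attachment; activity normalized between buffer-only basal and Salinomycin (10uM) inhibitor controls.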
Cycloheximide cs – counter-screen hit for Shiga toxin inhibitors, cycloheximide. max response, %. cell reporter, cycloheximide protein synthesis inhibition counterscreen. 300,000 compounds, 12% hits; in the data active = max response mostly above about 13%, no sharp cut-off; inactive = mostly below about 14%; also: read at 38.3 µM for the half of the compounds with a filed dose; 0% is about no effect
Pf growth 96h – P. falciparum growth inhibition at 96 hour, primary screen for plastid delayed-death inhibitors; 320,000 compounds, 6.9% hits; P. falciparum luciferase reporter growth, 96 h; Potency, µM (titrated, usually from 28.7 µM), for inactives: top-dose activity change, negative = inhibition, usual class: inhibitors; also: potency is read from the fitted curve at half-maximal effect; % is scaled to controls: 0 for no effect and ±100 for the full control effect
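96 h incubation, 37 C, 5% CO2, of luciferase-reporter P. falciparum-infected RBCs (2% hematocrit, 0.05% parasitemia final) with test compounds; endpoint luminescence.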
Shiga toxin inh – blocks Shiga toxin action in Vero cells; Vero cells, Shiga toxin protein synthesis inhibition reporter; inhibition, % at 38.7 µM; 290,000 compounds, 9.2% hits; AID 2315; in the data active = inhibition mostly above about 28%, no sharp cut-off; inactive = mostly below about 43%; also: 0% is about no effect
Numbers without * were called inactive; ? = inconclusive; · = not tested or not shown; [ ] = another dose, or the depositor's remark. In the library only some 20% were active in any assay of this set; here they are far more common. Unless noted, calls follow the shape of the dose curve; as a rule, active = well fitted inhibition curve with a large enough effect; inconclusive = small, poorly fitted or top-dose-only effect, or another doubt; inactive = no such curve, though single readings can be large or run the other way.

SMILES	Pf growth 48h	HCMV inh	Cycloheximide cs	Pf growth 96h	Shiga toxin inh
CCc1nc(N2CCN(C(=S)NCCCOC)CC2)c2c3c(sc2n1)CCCC3	?	-63.6*	0.5	4.1%	-8.6
O=C(CCCc1ccccc1)Nc1ccnn1C1CCN(Cc2ccccc2)CC1	?	0.0	-2.3	27.4%	-7.0
CN(CC(=O)Nc1sccc1C#N)S(=O)(=O)c1ccc(F)cc1	0.0%	-10.6	·	23.3%	·
CCc1ccc(NC(=O)N(Cc2c[nH]c3ccccc23)C2CCCCCC2)cc1	·	80.8	20.0	·	20.9
COC(=O)c1ccc(N2CN=C(c3ccc(C)cc3)NC2=S)cc1	-6.8%	53.2	10.3	30.9%	13.5
CN(C)c1ccc(-n2cccc2)cc1	5.1%	-38.0	16.5*	-7.1%	20.2
C=C1CCC[C@]2(C)C[C@H]3OC(=O)C(CN4CCCCC4CO)[C@H]3CC12 (some centres undefined)	?	-92.1*	-6.0	?	-15.1
Cc1ccc(OCCCn2ccnc2)c([N+](=O)[O-])c1	-6.5%	-22.0	-1.7	6.57µM*	2.8
CCN(CC)C(=O)c1ccc(NC(=O)c2ccc(-c3nn(C)c(=O)c4ccccc34)cc2)cc1	8.7%	19.8	-1.8	10.4µM*	-5.9
CC(=O)c1c(C)[nH]c(C(=O)Nc2cccc(C(F)(F)F)c2)c1C	4.15µM*	?	32.2*	1.85µM*	72.8*
Cc1ccc2nc(/N=C(\N)NC(=O)N3c4ccccc4Sc4ccccc43)nc(C)c2c1	-17.6%	-65.4*	-2.7	353.8%	-8.1
COc1ccc(/C=N/NC(=O)c2cccnc2)cc1COc1ccc([N+](=O)[O-])c(C)c1	-10.9%	-76.0*	-2.5	-14.9%	-10.2
O=C(O)CCCC(=O)Nc1ccc(-n2ccc(C(F)(F)F)n2)cc1	3.8%	-21.3	-2.0	15.6%	-10.3
COc1ccccc1/C=C(/NC(=O)c1ccc(Cl)cc1Cl)C(=O)O	19.8%	-16.5	0.9	8.28µM*	-7.4
CCOC(=O)NC(=O)CSc1nc2ccccc2[nH]1	17.8%	-18.6	7.0	-0.7%	17.1
Cc1ccccc1NC(=O)c1cccc(NC(=O)CCC(=O)O)c1	1.6%	20.6	-4.5	?	-12.9
Cc1nnsc1C(=O)N/N=C/c1ccc(OC(F)(F)F)cc1	?	-60.5*	23.3*	10.8%	64.3*
Cc1nc(C)c(Oc2cccc(C(F)(F)F)c2)c(=O)[nH]1	8.3%	28.8	-0.1	-1.2%	15.1
CC(C)=N/N=c1\scc(C)n1Cc1ccco1	9.6%	45.1	-2.1	-0.8%	-3.8
CCCCCn1c(-c2cccc(C)c2)nc2ccccc21	·	-13.4	·	·	·
O=C(CSc1nnnn1C1CCCCC1)NCCc1ccccc1	44.1%	-10.5	62.3*	·	42.4*
COc1ccc(C(=O)N2CCN(c3ccc([N+](=O)[O-])c(NCCc4ccc(OC)c(OC)c4)c3)CC2)cc1	10.4µM*	-99.2*	-2.7	4.65µM*	-0.7
Cc1c(C)c2c(OCC(=O)NCc3ccncc3)cc3c(c2oc1=O)CCC(C)(C)O3	?	9.8	-1.7	2.94µM*	-9.3
N#Cc1ccccc1CSc1nnc(-c2ccc(Br)cc2)o1	·	106.8	·	·	·
Cc1ccc(/C=C/c2onc(C)c2S(=O)(=O)N2CCC(C(=O)N3CCC(N(C)C(C)C)CC3)CC2)cc1	·	-100.7*	·	·	·
SMILES	Pf growth 48h	HCMV inh	Cycloheximide cs	Pf growth 96h	Shiga toxin inh
O=C(OCCOCCN=C1NS(=O)(=O)c2ccccc21)c1ccc(F)cc1	10.4%	-13.3	2.9	14.2%	3.9
CCOC(=O)c1sc2c(c1C)c(=O)n(Cc1ccccc1)c(=O)n2CCN(C)C	?	?	-2.3	2.08µM*	-3.2
COc1ccc(/C=N/NC(=O)c2ccco2)cc1Cn1nc(C)c([N+](=O)[O-])c1C	?	-28.7	8.8	-0.4%	-10.2
Cc1ccc2oc(=O)c3cnn(CC(=O)NC4CCN(Cc5ccccc5)CC4)c3c2c1	·	0.6	-4.9	2.33µM*	-12.9
O=C(O)c1cc(N/N=C/c2ccc(-c3ccc(F)cc3)o2)ccc1Cl	41.3%	53.1	45.6*	19.9%	152.1*
CC1(C)CC(=O)C2=C(C1)OC(c1ccc(O)cc1)C(C#N)=C2N (centres undefined)	2.9%	?	3.3	-2.0%	-11.0
COCCn1c(C)cc(/C=N/NC(=O)c2cc3ccccc3cc2O)c1C	3.7µM*	·	·	9.28µM*	·
O=C(CSc1ncc(-c2ccccc2)n1-c1ccccc1)NCc1ccco1	-19.7%	?	9.2	1.7%	11.2
Cn1c(/C=C/c2ccc(Br)cc2)nc2ccccc2c1=O	·	25.0	29.9*	10.1%	20.2
COc1ccc(CNC(=O)NC(C)(C)c2cccc(C(C)(C)NC(=O)NCc3ccc(OC)cc3)c2)cc1	-11.7%	-22.2	-1.8	-18.6%	-12.3
CCC12CN3CCN(CC(C3)/C1=N\NC(=O)Nc1ccccc1)C2	3.4%	-30.3	-5.5	-5.3%	-11.2
O=C(c1cccs1)N1CCN(c2cc(Cl)ccc2Cl)CC1	-10.2%	-9.6	0.8	?	-1.8
COc1ccc(NC(=O)/C(=C\c2ccc3c(c2)OCO3)NC(C)=O)cc1	40.0%	0.7	59.0*	-29.3%	66.5*
COc1ccccc1NC(=O)c1c[nH]c2ccccc12	53.6%	435.6	34.0*	56.8%	52.5*
CCOC(=O)N1[C@@H]2C=C(C)[C@@H]2[C@@H]2[C@@H](C)C(=O)N21	-1.9%	36.3	0.8	0.9%	1.4
CC(C)(C)c1csc(NC(=O)c2c(F)c(F)c(F)c(F)c2F)n1	-8.2%	-12.4	-2.8	0.2%	-12.6
CC(C)CCNC(=O)c1nn(Cc2ccccc2)c(=O)c2ccccc12	?	12.9	-1.3	?	-6.5
O=C(CN1C(=O)C2(SCC(=O)N2c2ccccc2)c2ccccc21)NCc1ccccc1 (centres undefined)	·	24.0	·	·	·
C/C(=N\NC(=O)c1c[nH]c2ccccc12)c1ccco1	·	237.6	70.9*	-31.6%	61.4*
CCOC(=O)c1ccc(NC(=O)c2nc[nH]c2C(=O)N[C@@H](C)C(=O)OC(C)(C)C)cc1	?	-33.9	-5.4	?	10.8
O=C(c1ccccc1)c1ccc(C(=O)N2CCN(c3ccccc3Cl)CC2)cc1	4.4%	-22.9	·	-13.4%	·
COc1cc(NC(=S)NCCc2ccccc2)c(OC)cc1NC(=O)C(C)C	-15.6%	?	-2.7	?	21.3
Cc1ccc(CSCC(=O)N2CCN(c3ccccc3F)CC2)cc1	·	-18.2	·	·	·
COc1cc(Nc2nc3ccccc3nc2NS(=O)(=O)c2ccc([N+](=O)[O-])cc2)cc(OC)c1OC	?	-73.5*	-2.8	?	-6.9
N/C(=N\OC(=O)CCC1CCCCC1)c1ccc([N+](=O)[O-])cc1	35.4%	-6.8	2.5	32.0%	-1.3
Cc1cc(C(=O)NNC(=O)Nc2ccc(Cl)cc2)no1	2.9%	85.5	0.3	3.6%	17.5
O=C(c1ccc(Cl)cc1)N1CCCCC(Sc2nnc(-c3ccc4c(c3)OCO4)o2)C1=O (centres undefined)	58.9%	-66.7*	-3.4	4.3%	-5.5
O=C(CSc1nnc(Cn2nnc(-c3ccccc3)n2)n1-c1ccccc1)Nc1ccccc1	?	0.2	-2.0	?	7.5
